Screens from PubChem BioAssay.
Shown are actives, neighbours in structure and some others; about 19% of the full set was active somewhere.
CHX counter: Cycloheximide Counterscreen for Small Molecule Inhibitors of Shiga Toxin; cell reporter, cycloheximide protein synthesis inhibition counterscreen; max response, %; 300,000 tested, 12% active; in the data active = max response mostly above about 13%, no sharp cut-off; inactive = mostly below about 14%; also: read at 38.3 µM for the half of the compounds with a filed dose
Pf growth 48h: Primary qHTS for delayed death inhibitors of the malarial parasite plastid, 48 hour incubation; 310,000 tested, 5.9% active; Potency, µM (top dose mostly 28.7 µM), hits mostly inhibitors; P. falciparum luciferase growth in erythrocytes, 48 h
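Parasite viability was followed by luminescence of a genomically integrated firefly luciferase. Cultures held 0.1% parasitemia at 2% hematocrit (final), incubated under 5% CO2 at 37 C.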
Marburg entry inh: qHTS for inhibitors of binding or entry into cells for Marburg Virus | Marburg virus pseudotyped entry inhibition, cell reporter | Potency, µM (series often up to 37.8 µM), hits mostly inhibitors | 300,000 tested, 1.8% active; calls by dose curve; tested in HEK293 cells
Lassa entry inh: qHTS for Inhibitors of binding or entry into cells for Lassa Virus; Lassa virus pseudotype entry inhibition, cell reporter; Potency, µM (titrated, usually from 37.9 µM), hits mostly inhibitors; 300,000 tested, 1.2% active; AID 540256, 2011; calls by dose curve; tested in HEK293 cells; also: nearly all actives have a fitted effect of over 50% in size
Shiga toxin inh: A qHTS for Small Molecule Inhibitors of Shiga Toxin. AID 2315, 2010. Vero cells, Shiga toxin protein synthesis inhibition reporter. inhibition, % at 38.7 µM. 290,000 tested, 9.2% active; in the data active = inhibition mostly above about 28%, no sharp cut-off; inactive = mostly below about 43%
Pf growth 96h: Primary qHTS for delayed death inhibitors of the malarial parasite plastid, 96 hour incubation | P. falciparum luciferase reporter growth, 96 h | Potency, µM (doses to about 28.7 µM), actives largely listed as inhibitors | 320,000 tested, 6.9% active | AID 504834, 2011
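Readout is luminescence from an integrated firefly luciferase in P. falciparum. Red cells, 2% hematocrit and 0.05% parasitemia final, were cultured with compound through two parasite generations (96 hours) at 37 C, 5% CO2.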
Numbers stand for hits; 0 = inactive; ? = inconclusive; - = not tested or not shown; ! = not active in a repeat. Unless noted, calls follow the shape of the dose curve; as a rule, active = well fitted inhibition curve with a large enough effect; inconclusive = small, poorly fitted or top-dose-only effect, or another doubt; inactive = no such curve, though single readings can be large or run the other way.

SMILES	CHX counter	Pf growth 48h	Marburg entry inh	Lassa entry inh	Shiga toxin inh	Pf growth 96h
O=C(c1ccc(F)cc1)C1CCN(C(=O)Nc2ccccc2Cl)CC1	0	0	0	0	0	2.9µM
COc1nccnc1NS(=O)(=O)c1ccc(NS(=O)(=O)c2ccc(NC(C)=O)cc2)cc1	0	-	0	0	0	?
COc1cc(/C=C/C(=O)O)ccc1OS(=O)(=O)c1ccc(C)cc1	0	0	0	0	0	0
O=C(Nc1ccccc1C(F)(F)F)c1cc(-c2ccco2)on1	0	0	0	0	58	0
C=CCn1c(C)cc(-c2csc(NC)n2)c1C	0	?	?	0	0	?
O=C(N/N=C/c1ccccc1)c1n[nH]c2c1CCCC2	27	0	?	?	76	0
Cc1ccc(C)c(-c2cc(C(=O)N/N=C/c3cccnc3)c3ccccc3n2)c1	0	?	0	?	0	4.65µM
O=C(CCCN1C(=O)c2cccnc2Oc2ccc(Cl)cc21)NCc1ccccc1F	-	-	-	0	-	-
CCN(CC)S(=O)(=O)c1cc(NC(=O)CSc2nccn2C)ccc1C	16	0	?	0	103	0
O=C(CNC(=O)c1ccccc1F)N/N=C/c1ccc2c(c1)OCO2	45	0	0	?	55	0
CC(C(=O)Nc1ccc(Cl)cc1Cl)N1C(=O)NC2(CCCCCCC2)C1=O (stereo not given)	-	?	-	-	-	0
Cc1cc(/C=C2/NC(=O)N(Cc3ccccc3F)C2=O)c(C)n1-c1ccccn1	0	9.28µM	0	?	0	?
CCc1ccc(-c2nc(NC(=S)NC(=O)c3cccs3)sc2C)cc1	0	-	0	0	0	0
COc1ccc(C(C(=O)NC2CCCC2)N(C(=O)c2snc(C(N)=O)c2N)c2ccccc2OC)cc1OC (stereo not given)	0	9.28µM	?	?	0	0
CC1=C(Nc2ccc(C(=O)O)cc2)C(=O)c2ccccc2C1=O	0	0	-	-	0	0
Cc1cc(SCC(=O)OCC(=O)c2c(N)n(C)c(=O)n(C)c2=O)c(C)cc1Br	0	0	0	0	0	0
Cc1cc(=O)oc2c3c(cc(OCC(=O)NCCC(=O)O)c12)OC(C)(C)CC3	0	0	-	-	0	0
CCN(CC)C(=O)c1ccc(Oc2ccc([N+](=O)[O-])cc2Cl)cc1	0	0	?	?	0	?
COc1ccc(CCn2c(-c3ccc(OC)cc3)nc3c(c(=O)c4ccccc4n3C)c2=O)cc1	0	0	?	0	0	?
C/C(=N\O)C(=O)NCCCn1ccnc1	0	0	0	0	0	0
Cc1ccccc1-c1nnc(-c2ccccc2C)o1	23	0	0	0	42	0
N#Cc1nc(-c2ccc(OCc3ccc(Cl)cc3)cc2)oc1NCc1cccnc1	35	0	0	?	75	?
CC(C)Oc1ccc(C2CC(=O)N(c3ccccc3)C2=O)cc1 (stereo not given)	19.9	-	0	0	0	0
O=C1c2ccccc2C(=O)C1c1ccc(F)cc1	-	0	-	-	-	?
c1ccc2c(c1)Cn1c-2nc2ccccc21	31.6	0	0	?	61.7	0
SMILES	CHX counter	Pf growth 48h	Marburg entry inh	Lassa entry inh	Shiga toxin inh	Pf growth 96h
Cc1ccc(/C=C(\C#N)C(=O)Nc2ccc(Br)cc2)o1	-	-	-	0	-	-
Cc1cc(C)cc(NC(=O)N2CCC(CN3CCCCCC3)CC2)c1	-	-	-	0	-	-
CCOc1ccc(OCC(=O)NCc2n[nH]c(=O)c3ccccc23)cc1	-	0	?	0	-	0
CCN(CC)CCn1c(SCC(=O)Nc2ccc(F)cc2)nc2c(sc3ccccc32)c1=O	0	9.3µM	-	-	0	?
O=C(Nc1nccs1)c1ccc2nccnc2c1	24	0	0	?	45	0
CCC(NC(=O)CNC(=O)CNC(=O)c1ccc(Cl)cc1Cl)c1ccc(C)cc1 (stereo not given)	0	0	0	0	0	0
COc1ccc(CC(=O)Oc2ccc(Br)cc2F)cc1S(=O)(=O)N1CCOCC1	-	0	0	0	-	0
CCCCn1cnc(C(=O)OCC)c1N	0	0	?	?	0	0
Cc1c(CCO)c(=O)[nH]n1C(=O)c1ccc(F)cc1	24	0	0	0	65	0
CCOC(=O)N1CCN(C(=O)CN(c2ccccc2OC)S(=O)(=O)c2ccc(C)cc2)CC1	0	?	0	0	0	12µM
Cc1ccccc1-n1nc(C)c2cc(C(=O)N3CCOCC3)sc21	0	0	0	0	0	3.3µM
NS(=O)(=O)c1cc(C(=O)OCC(=O)c2ccccc2)c(Cl)cc1Cl	0	0	0	0	0	0
Cc1ccc(OCC(=O)Nc2cc(S(=O)(=O)N3CCOCC3)ccc2N2CCCC2)cc1	-	?	0	0	-	?
Cc1cc(C)cc(NC(=O)c2sc3nc4n(c(=O)c3c2C)N=C(c2ccccc2)CS4)c1	0	-	-	0	0	-
O=C(Nc1ccc2c(c1)Cc1ccccc1-2)c1ccncc1	33	0	?	0	66	?
CCNc1ccc(Br)cc(C(=O)/C=C/c2ccccc2Cl)c1=O	-	-	16µM	?	-	-
CC(=O)Nc1cccc(C(=O)OCc2ccccc2)c1	27.0	0	?	0	74.2	0
Clc1ccc(OCc2nn3c(C4CCCCC4)nnc3s2)cc1	0	0	0	0	0	9.3µM
Cc1csc(NC(=O)CSc2nnc(-c3cc(C)on3)o2)n1	15	0	0	0	0	0
O=C(Nc1ccc(-c2csc(Nc3ccc(Cl)cc3)n2)cc1)c1cccc(C(F)(F)F)c1	0	?	0	-	0	10µM
Cc1cc(C(=O)CSc2cccc[n+]2[O-])c(C)n1-c1ccc(Br)cc1	34.5	0	-	-	90.9	6.57µM
CC(C)Oc1ccc2c(c1)OC(c1ccccc1)(C(F)(F)F)NC2=O (stereo not given)	0	0.828µM	0	0	0	0.185µM
C/C(=N\NC(=O)Cc1cccn1C)c1cccc2ccccc12	0	-	?	0	0	0
COC(=O)c1ccc(NC2c3ncccc3C(=O)N2Cc2cccs2)cc1 (stereo not given)	0	0	0	0	0	?
NC(=S)N/N=C/c1c(O)ccc2ccccc12	0	4.65µM	-	-	0	?
Cc1ccc2cc(CCNC(=O)c3cccc([N+](=O)[O-])c3)c(=O)[nH]c2c1	0	0	-	-	0	0
CCSc1nnc(N2C(=O)c3ccc(C(=O)c4ccc(C(=O)O)cc4)cc3C2=O)s1	0	0	-	-	0	10µM
c1ccc(CCNc2ccc3c(c2)Cc2ccccc2-3)nc1	-	-	1µM	?	-	-
